Data on 80 molecules can be found in the supplement of paper PMC10670038.

Where a name gives a salt, the structure may show the parent alone. ± gives the standard deviation of the averaged measurements. The full ranking holds about 2,000 compounds; the median of “relative cell viability vs DMSO, compound alone” is about 1.1, and the lowest 2% start at about 0.29. The sample holds the lowest values, similar compounds and a random draw of the others, so the mix is not that of the screen.

The experiment has as its system TE10. Nature of the experiment: relative cell viability vs DMSO, compound alone (fraction); TE10 is an esophageal squamous carcinoma line; higher = less cytotoxic. The note with it: 2 µM; 48 h. On the procedure: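 TE10 ESCC cells (1,000/well, 384-well plates) were treated with Selleck bioactive library compounds at 2 uM alone for 48 h. Viability was read by CellTiter-Glo and expressed relative to DMSO wells. Two technical replicates (A, B).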
The molecule `O=C(O)c1ccccc1` [Benzoic Acid] came in with a relative cell viability of 1.09 ± 0.0064. The same measure for `O=C(O)CCNC(=O)c1ccccc1` [Betamipron]: 1.08 ± 0.022; for `CN(NC(=O)CC(=O)NN(C)C(=S)c1ccccc1)C(=S)c1ccccc1` [Elesclomol (STA-4783)]: 0.181 ± 0.013; for `CC1(C)O[C@@H]2[C@@H](CO[C@@]3(COS(N)(=O)=O)OC(C)(C)O[C@@H]23)O1` [Topiramate]: 1.29 ± 0.052. The value for `C[C@@H]1CN(CC(=O)Nc2ccc3c(c2)Cc2cccc(-c4cc(=O)cc(N5CCOCC5)o4)c2S3)C[C@H](C)O1` was 1.17 ± 0.021; that for `Cc1cc(C)cc(NC(=O)Cc2ccc(OC(C)(C)C(=O)O)cc2)c1` [Efaproxiral Sodium] was 1.11 ± 0.012.

`O=C(Nc1cc(C(F)(F)F)cc(C(F)(F)F)c1)c1cc(Cl)ccc1O` showed a relative cell viability of 0.18 ± 0.0024.

In the case of `CC(ONC(=O)c1cc(C(F)(F)F)cc(C(F)(F)F)c1)C(=O)Nc1ccc(Cl)cc1` (stereo not given), the relative cell viability was determined as 1.07 ± 0.024.

`O=C(Nc1ccccc1)c1ccccc1O` [Salicylanilide] displayed a relative cell viability of 1.07 ± 0.059.

For the molecule `C=CC(=O)Nc1cccc(Oc2nc(Nc3ccc(N4CCN(C)CC4)cc3)ncc2Cl)c1`, the relative cell viability stood at 0.758 ± 0.011. The molecule `C[C@H]1O[C@@H](O[C@H]2[C@@H](O)C[C@H](O[C@H]3[C@@H](O)C[C@H](O[C@H]4CC[C@@]5(C)[C@H](CC[C@@H]6[C@@H]5C[C@@H](O)[C@]5(C)[C@@H](C7=CC(=O)OC7)CC[C@]65O)C4)O[C@@H]3C)O[C@@H]2C)C[C@H](O)[C@@H]1O` [Digoxin] came in with a relative cell viability of 0.603 ± 0.013. For `Nc1nc(=O)n([C@@H]2CS[C@H](CO)O2)cc1F` [Emtricitabine], the relative cell viability turned out to be 1.06 ± 0.076. With `CCn1c2ccccc2c2cc(Nc3ccnc(NCCCN4CCOCC4)n3)ccc21`, the relative cell viability is 1.2 ± 0.076.

As to `CS(=O)(=O)N1CCN(Cc2cc3nc(-c4cccc5[nH]ncc45)nc(N4CCOCC4)c3s2)CC1`, the relative cell viability turned out to be 0.483 ± 0.0077. `COc1ccc(-c2nc(N3CCOCC3)c3sc(CN(C)c4ncc(C(=O)NO)cn4)cc3n2)cn1`: the relative cell viability worked out at 0.0746 ± 0.0025. `Cc1c(CN2CCN(C(=O)[C@H](C)O)CC2)sc2c(N3CCOCC3)nc(-c3cnc(N)nc3)nc12` had a relative cell viability of 0.317 ± 0.021. The same measure for `C[C@@H](Oc1ccc2[nH]nc(/C=C/c3cnn(CCO)c3)c2c1)c1c(Cl)cncc1Cl`: 0.712 ± 0.01. As to `Cc1nc(Nc2n[nH]c3c2CN(C(=O)N[C@H](CN(C)C)c2ccccc2)C3(C)C)c2sccc2n1`, the relative cell viability is 0.789 ± 0.037.

As to `COc1cccc2cc(-c3nc([C@H]4CC[C@H](C(=O)O)CC4)n4ncnc(N)c34)[nH]c12`, the relative cell viability is 0.667 ± 0.0089. As for `Cc1cc(N2CCOCC2)ccc1Nc1nc(NC2CCCCC2)c2[nH]cnc2n1`, the relative cell viability was determined as 1.098 ± 0.0034. In turn, `Cc1cccc(CC(=O)N2CCc3c2ccc(-c2cn(C)c4ncnc(N)c24)c3F)n1` registered a relative cell viability of 1.01 ± 0.047. On to `CCCCCCCCCCCCCCCC(=O)OCC(O)C1OC(=O)C(O)=C1O` [L-Ascorbyl 6-palmitate], for which the relative cell viability worked out at 1.14 ± 0.031. `O=C(/C=C/c1ccc(CN(CCO)CCc2c[nH]c3ccccc23)cc1)NO` [LAQ824 (Dacinostat)] registered a relative cell viability of 0.0682 ± 0.006. The same measure for `OCc1c[nH]c2ccccc12` [Indole-3-carbinol]: 1.14 ± 0.048. As to `O=C(O)CCCc1c[nH]c2ccccc12` [3-Indolebutyric acid (IBA)], the relative cell viability was determined as 1.1 ± 0.024.

In turn, `CCc1c(O)cc(O)c(C(=O)c2ccc(OCCN3CCOCC3)c(OC)c2)c1CC(=O)N(CCOC)CCOC` registered a relative cell viability of 0.546 ± 0.009. The molecule `CC(C)/N=c1\cc2n(-c3ccc(Cl)cc3)c3ccccc3nc-2cc1Nc1ccc(Cl)cc1` [Clofazimine] returned a relative cell viability of 0.929 ± 0.062.

In the case of `CC(C)CC(N)=O` [Isovaleramide], the relative cell viability was determined as 1.1 ± 0.057.

`CN1CCc2c(c3ccccc3n2Cc2ccc(C(=O)NO)cc2)C1` [Tubastatin A]: the relative cell viability worked out at 1.14 ± 0.023. The same measure for `COc1cc(C(=O)NS(=O)(=O)c2ccccc2C)ccc1Cc1cn(C)c2ccc(NC(=O)OC3CCCC3)cc12` [Zafirlukast]: 1.03 ± 0.033; for `Cn1cc(CNCC2CCN(c3ncc(C(=O)NO)cn3)CC2)c2ccccc21`: 0.078 ± 0.0008.

Consider `CN1CCc2c(c3ccccc3n2Cc2ccc(C(=O)NO)cc2)C1` [Tubastatin A HCl], for which the relative cell viability turned out to be 0.9558 ± 0.0063. The same measure for `CCOc1ccc2nc3cc(N)ccc3c(N)c2c1` [Ethacridine lactate monohydrate]: 1.033 ± 0.0023; for `CCN(CC)CCCCNc1ncc2cc(-c3cc(OC)cc(OC)c3)c(NC(=O)NC(C)(C)C)nc2n1`: 1.23 ± 0.029; for `NC1CC1c1ccc(-c2cccc(O)c2)cc1` (stereo not given): 1.09 ± 0.03.

`N[C@@H]1CCCN(c2c(/C=C3\SC(=O)NC3=O)cccc2-c2ccccc2)C1` had a relative cell viability of 1.03 ± 0.047. On to `CN(C)c1cccc(-c2c3c(=O)n(-c4ccccc4Cl)[nH]c3cc(=O)n2C)c1`, for which the relative cell viability amounted to 0.959 ± 0.036. With `Nc1ccccc1NC(=O)c1cnccn1`, the relative cell viability came to 1.11 ± 0.037. The same measure for `CC(C)C[C@H](NC(=O)[C@@H](NC(=O)c1cccc(-c2ccccc2)n1)[C@@H](C)O)B(O)O`: 0.0932 ± 0.003; for `CC(C)C[C@H](NC(=O)[C@H](Cc1ccccc1)NC(=O)c1cnccn1)B(O)O` [Bortezomib (PS-341)]: 0.09 ± 0.011. For `CC(C)C[C@H](NC(=O)CNC(=O)c1cc(Cl)ccc1Cl)B(O)O`, the relative cell viability amounted to 0.341 ± 0.023.

As for `CNC(=O)[C@H](Cc1ccccc1)NC(=O)[C@H](CC(C)C)[C@H](CSc1cccs1)C(=O)NO` [Batimastat (BB-94)], the relative cell viability was found to be 0.884 ± 0.076. The value for `Cc1cc2c(cc1CC(=O)c1sccc1S(=O)(=O)Nc1onc(C)c1Cl)OCO2` [Sitaxentan sodium] was 1.06 ± 0.022.

With `CC(C)(O)CC(=O)NCCn1ccc2ncnc(Nc3ccc(Oc4cccc(C(F)(F)F)c4)c(Cl)c3)c21`, the relative cell viability came out at 1.17 ± 0.07. As to `Oc1ccc(Nc2nc(-c3ccc(Cl)cc3)cs2)cc1`, the relative cell viability came to 1.11 ± 0.019. The value for `COc1cc(C=O)ccc1O` [Vanillin] was 1.11 ± 0.027. `Cc1cc(Nc2cc(N3CCN(C)CC3)nc(/C=C/c3ccccc3)n2)n[nH]1` gave a relative cell viability of 0.856 ± 0.03. The same measure for `Cc1cc(Nc2cc(N3CCN(C)CC3)nc(/C=C/c3ccccc3)n2)n[nH]1` [ENMD-2076 L-(+)-Tartaric acid]: 0.808 ± 0.069; for `Cc1cc(C)nc(NS(=O)(=O)c2ccc(N)cc2)n1` [Sulfamethazine]: 1.1 ± 0.044. `COCCCC/C(=N\OCCN)c1ccc(C(F)(F)F)cc1` [Fluvoxamine maleate] displayed a relative cell viability of 1.21 ± 0.041. In turn, `CC1(C)CC[C@]2(NC(=O)C(C)(F)F)CC[C@]3(C)[C@H](C(=O)C=C4[C@@]5(C)C=C(C#N)C(=O)C(C)(C)[C@@H]5CC[C@]43C)[C@@H]2C1` [Omaveloxolone (RTA-408)] gave a relative cell viability of 0.59 ± 0.032.

In turn, `COC(=O)[C@]12CCC(C)(C)C[C@H]1[C@H]1C(=O)C=C3[C@@]4(C)C=C(C#N)C(=O)C(C)(C)[C@@H]4CC[C@@]3(C)[C@]1(C)CC2` [Bardoxolone Methyl] showed a relative cell viability of 0.272 ± 0.0085. The value for `N#Cc1ccc(-c2csc(NN=C3CCCC3)n2)cc1` [Remodelin] was 1.121 ± 0.0093. Molecule `COc1cc2ncnc(Nc3ccc(Cl)cc3F)c2cc1OC` yielded a relative cell viability of 0.999 ± 0.16.

With `NC(=O)Nc1cc(-c2cccc(F)c2)sc1C(=O)N[C@H]1CCCNC1`, the relative cell viability was 0.259 ± 0.021.

For the molecule `NC(=O)Nc1sc(-c2ccc(F)cc2)cc1C(N)=O`, the relative cell viability is 0.98 ± 0.072. The molecule `COc1cc(C(=O)NC2CCCNC2)cc(OC)c1OC` (stereo not given) [Troxipide] came in with a relative cell viability of 1.13 ± 0.016. In the case of `C[N+](C)(C)C[C@H](O)CC(=O)[O-]` [L-carnitine], the relative cell viability was determined as 1.04 ± 0.016. The same measure for `NC(=O)N1CCC(CC(=O)N2CCC([C@H]3c4ncc(Br)cc4CCc4cc(Cl)cc(Br)c43)CC2)CC1` [Lonafarnib]: 1.06 ± 0.049. As for `CNC[C@H](O)[C@@H](O)[C@H](O)[C@H](O)CO` [Meglumine], the relative cell viability is 1.008 ± 0.0073.

Molecule `Nc1ccc(-c2ccc3ncc4ccc(=O)n(-c5cccc(C(F)(F)F)c5)c4c3c2)cn1` [Torin 2] registered a relative cell viability of 0.378 ± 0.014. Consider `COc1ccc(-c2ccc3ncc4c(c3c2)n(-c2ccc(N3CCNCC3)c(C(F)(F)F)c2)c(=O)n4C)cn1`, for which the relative cell viability turned out to be 0.0662 ± 0.0018. On to `COc1cc(-c2cc(-c3ccc(N4CCNCC4)cc3)cnc2C)cc(OC)c1OC`, for which the relative cell viability turned out to be 1.16 ± 0.019. The same measure for `COc1cc(-c2cc(-c3cccc(O)c3)cnc2N)cc(OC)c1OC`: 1.21 ± 0.0055; for `COc1ccc(COc2cc3oc(=O)c4cc(C(C)O)ccc4c3cc2OC)cc1` (stereo not given) [Palomid 529 (P529)]: 1.14 ± 0.025.

For `COCCOC(=O)C1=C(C)NC(C)=C(C(=O)OC/C=C/c2ccccc2)C1c1cccc([N+](=O)[O-])c1` (stereo not given) [Cilnidipine], the relative cell viability is 1.15 ± 0.055. The same measure for `NCCCC[C@@H]1NC(=O)[C@@H](Cc2ccccc2)NC(=O)[C@H](CC(=O)O)NC(=O)CNC(=O)[C@H](CCCN=C(N)N)NC1=O` [Cyclo (-RGDfK)]: 1.1 ± 0.024; for `CCCCN(Cc1ccc(C(=O)NO)cc1)C(=O)Nc1ccccc1` [Nexturastat A]: 0.716 ± 0.074. With `CC(C)[C@H](C(=O)Nc1ccc(C(=O)NO)cc1)c1ccccc1`, the relative cell viability came out at 0.221 ± 0.015. Turning to `CC(=O)Nc1ccc(C(=O)Nc2ccccc2N)cc1` [CI994 (Tacedinaline)], the relative cell viability was 1 ± 0.017. In turn, `O=C(NC[C@H]1CN(c2ccc(N3CCOCC3=O)cc2)C(=O)O1)c1ccc(Cl)s1` [Rivaroxaban] showed a relative cell viability of 1.04 ± 0.076. Turning to `C[C@]12CCC3=C4CCC(=O)C=C4CC[C@H]3[C@@H]1CC[C@@]2(O)CC#N` [Dienogest], the relative cell viability came to 1.19 ± 0.024. The same measure for `c1cc(-c2cnn3cc(-c4ccc(N5CCNCC5)cc4)cnc23)c2cccnc2c1`: 0.0982 ± 0.0034; for `CC(C)Oc1ccc(-c2cnc3c(-c4ccnc5ccccc45)cnn3c2)cc1`: 1.19 ± 0.027; for `COc1ccc(-c2cnc3c(-c4cccc5ncccc45)cnn3c2)cc1`: 1.171 ± 0.0012. For `COC(=O)c1ccc2c(c1)nc(NC(=O)c1ccccc1)n2CCCc1ccccc1`, the relative cell viability was 0.777 ± 0.0059. `O=C(c1ccc(Nc2nccc(-c3cc4ccccc4s3)n2)cc1)N1CCC(N2CCCC2)CC1` [IKK-16 (IKK Inhibitor VII)] showed a relative cell viability of 1.03 ± 0.02. The same measure for `CN1CC[C@@H](c2c(O)cc(O)c3c(=O)cc(-c4ccccc4Cl)oc23)[C@@H]1CO`: 0.501 ± 0.008. `CN1CC[C@H](c2c(O)cc(O)c3c(=O)cc(-c4ccccc4Cl)oc23)[C@H](O)C1` [Flavopiridol (Alvocidib)] showed a relative cell viability of 0.228 ± 0.055. With `CN1CC[C@H](c2c(O)cc(O)c3c(=O)cc(-c4ccccc4Cl)oc23)[C@H](O)C1` [Flavopiridol HCl], the relative cell viability turned out to be 0.293 ± 0.03.
